In PubChem BioAssay AID1159580 (chemical genetic matrix, 2015):
The campaign covered roughly 5,500 compounds. About 2,000 (36%) were called active. About 18% were inconclusive and are not listed. No stated cut-off is given here; in the data, active means normalized growth mostly below about 0.91 (no sharp cut-off); inconclusive means no clear call, values can overlap the other calls; inactive means mostly above about 0.92. The list shows a part of the results.

Assay: chemical genetic growth profiling, strain panel (AID 1159580);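 further: tested at 20 µM; growth read once vehicle control cultures reached saturation at 30 °C; 1 = growth at the plate median or of vehicle wells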
Settings: growth OD
[1] = S. cerevisiae deletion strains, locus YDL101C, strain DUN1, stronger effect = lower value
[2] = S. cerevisiae deletion strains, locus YHR030C, strain SLT2, stronger effect = lower value

Measured: normalized growth

O=C(Oc1ccc(C(F)(F)F)cc1[N+](=O)[O-])c1c(F)cccc1F
active: S. cerevisiae deletion strains, locus YAL013W, strain DEP1, stronger effect = lower value 0.185 | S. cerevisiae deletion strains, locus YBR229C, strain ROT2, stronger effect = lower value 0.178 | [1] 0.316 | S. cerevisiae deletion strains, locus YDR150W, strain NUM1, stronger effect = lower value 0.25 | S. cerevisiae deletion strains, locus YEL061C, strain CIN8, stronger effect = lower value 0.235 | S. cerevisiae deletion strains, locus YGR078C, strain PAC10, stronger effect = lower value 0.172 | S. cerevisiae deletion strains, locus YGR229C, strain SMI1, stronger effect = lower value 0.927 | [2] 0.16 | S. cerevisiae deletion strains, locus YHR087W, strain rtc3, stronger effect = lower value 0.133 | S. cerevisiae deletion strains, locus YJL187C, strain SWE1, stronger effect = lower value 0.141 | S. cerevisiae deletion strains, locus YJR043C, strain POL32, stronger effect = lower value 0.424 | S. cerevisiae deletion strains, locus YJR075W, strain HOC1, stronger effect = lower value 0.101 | S. cerevisiae deletion strains, locus YKL190W, strain CNB1, stronger effect = lower value 0.218 | S. cerevisiae deletion strains, locus YLR039C, strain RIC1, stronger effect = lower value 0.286 | S. cerevisiae deletion strains, locus YLR058C, strain SHM2 (second series), stronger effect = lower value 0.15 | S. cerevisiae deletion strains, locus YLR085C, strain ARP6, stronger effect = lower value 0.122 | S. cerevisiae deletion strains, locus YLR262C, strain YPT6, stronger effect = lower value 0.316 | S. cerevisiae deletion strains, locus YML094W, strain GIM5, stronger effect = lower value 0.4 | S. cerevisiae deletion strains, locus YMR219W, strain ESC1, stronger effect = lower value 0.14 | S. cerevisiae deletion strains, locus YMR263W, strain SAP30, stronger effect = lower value 0.169 | S. cerevisiae deletion strains, locus YMR307W, strain GAS1, stronger effect = lower value 0.213 | S. cerevisiae deletion strains, locus YNL153C, strain GIM3, stronger effect = lower value 0.227 | S. cerevisiae deletion strains, locus YNL298W, strain CLA4 (second series), stronger effect = lower value 0.23 | S. cerevisiae deletion strains, locus YNL322C, strain KRE1, stronger effect = lower value 0.577 | S. cerevisiae deletion strains, locus YNR030W, strain Alg12, stronger effect = lower value 0.559 | S. cerevisiae deletion strains, locus YPL055C, strain LGE1, stronger effect = lower value 0.171 | S. cerevisiae deletion strains, locus YPL241C, strain CIN2, stronger effect = lower value 0.685 | S. cerevisiae deletion strains, locus YPR135W, strain CTF4, stronger effect = lower value 0.269 | S. cerevisiae strains, strain wild type, stronger effect = lower value 0.515

Cc1ccc(OCC2SCCN2C(=O)c2ccc(C(F)(F)F)cc2)c([N+](=O)[O-])c1 (stereo not given)
inactive: S. cerevisiae deletion strains, locus YAR019C, strain CDC15, stronger effect = lower value 1.01 | S. cerevisiae deletion strains, locus YBL105C, strain PKC1, stronger effect = lower value 1.01 | S. cerevisiae deletion strains, locus YBR135W, strain CKS1, stronger effect = lower value 1.01 | S. cerevisiae deletion strains, locus YBR136W, strain MEC1, stronger effect = lower value 1.02 | S. cerevisiae deletion strains, locus YBR160W, strain CDC28, stronger effect = lower value 1.01 | S. cerevisiae deletion strains, locus YDL017W, strain CDC7, stronger effect = lower value 1.03 | S. cerevisiae deletion strains, locus YDL028C, strain MPS1, stronger effect = lower value 1.02 | [1] 1 | S. cerevisiae deletion strains, locus YDL108W, strain KIN28, stronger effect = lower value 1.02 | S. cerevisiae deletion strains, locus YDL132W, strain cdc53, stronger effect = lower value 1 | S. cerevisiae deletion strains, locus YDL214C, strain PRR2, stronger effect = lower value 0.998 | S. cerevisiae deletion strains, locus YDR052C, strain DBF4, stronger effect = lower value 1.02 | S. cerevisiae deletion strains, locus YDR054C, strain cdc34, stronger effect = lower value 0.986 | S. cerevisiae deletion strains, locus YDR226W, strain ADK1, stronger effect = lower value 1.01 | S. cerevisiae deletion strains, locus YDR477W, strain SNF1, stronger effect = lower value 0.981 | S. cerevisiae deletion strains, locus YER123W, strain YCK3, stronger effect = lower value 0.955 | S. cerevisiae deletion strains, locus YER133W, strain GLC7, stronger effect = lower value 0.985 | S. cerevisiae deletion strains, locus YFL009W, strain cdc4, stronger effect = lower value 1.02 | S. cerevisiae deletion strains, locus YFL029C, strain CAK1, stronger effect = lower value 1.01 | S. cerevisiae deletion strains, locus YFR003C, strain YPI1, stronger effect = lower value 1.01 | S. cerevisiae deletion strains, locus YFR019W, strain FAB1, stronger effect = lower value 0.97 | S. cerevisiae deletion strains, locus YFR028C, strain CDC14, stronger effect = lower value 1.01 | S. cerevisiae deletion strains, locus YGR040W, strain KSS1, stronger effect = lower value 1 | S. cerevisiae deletion strains, locus YGR052W, strain FMP48, stronger effect = lower value 1.12 | S. cerevisiae deletion strains, locus YGR092W, strain DBF2, stronger effect = lower value 1.02 | [2] 0.984 | S. cerevisiae deletion strains, locus YHR079C, strain IRE1, stronger effect = lower value 1.01 | S. cerevisiae deletion strains, locus YHR082C, strain KSP1, stronger effect = lower value 1.09 | S. cerevisiae deletion strains, locus YHR205W, strain SCH9, stronger effect = lower value 0.998 | S. cerevisiae deletion strains, locus YIL147C, strain SLN1, stronger effect = lower value 1.02 | S. cerevisiae deletion strains, locus YJL095W, strain BCK1, stronger effect = lower value 1.01 | S. cerevisiae deletion strains, locus YJL128C, strain PBS2, stronger effect = lower value 0.979 | S. cerevisiae deletion strains, locus YJL157C, strain FAR1, stronger effect = lower value 0.994 | S. cerevisiae deletion strains, locus YJR016C, strain ILV3, stronger effect = lower value 1.01 | S. cerevisiae deletion strains, locus YJR066W, strain TOR1 (second series), stronger effect = lower value 0.927 | S. cerevisiae deletion strains, locus YJR066W, strain TOR1, stronger effect = lower value 1.06 | S. cerevisiae deletion strains, locus YKL048C, strain ELM1, stronger effect = lower value 1 | S. cerevisiae deletion strains, locus YKL067W, strain YNK1, stronger effect = lower value 1 | S. cerevisiae deletion strains, locus YKL101W, strain HSL1, stronger effect = lower value 0.996 | S. cerevisiae deletion strains, locus YKL193C, strain SDS22, stronger effect = lower value 1.02 | S. cerevisiae deletion strains, locus YKL203C, strain TOR2, stronger effect = lower value 1.04 | S. cerevisiae deletion strains, locus YLR113W, strain HOG1, stronger effect = lower value 0.97 | S. cerevisiae deletion strains, locus YLR133W, strain CKI1, stronger effect = lower value 1 | S. cerevisiae deletion strains, locus YLR403W, strain SFP1, stronger effect = lower value 0.997 | S. cerevisiae deletion strains, locus YML070W, strain DAK1, stronger effect = lower value 0.982 | S. cerevisiae deletion strains, locus YMR001C, strain CDC5, stronger effect = lower value 1.01 | S. cerevisiae deletion strains, locus YMR205C, strain PFK2 (second series), stronger effect = lower value 1 | S. cerevisiae deletion strains, locus YMR277W, strain FCP1, stronger effect = lower value 1.02 | S. cerevisiae deletion strains, locus YNL006W, strain LST8, stronger effect = lower value 1.02 | S. cerevisiae deletion strains, locus YNL020C, strain ARK1, stronger effect = lower value 1 | S. cerevisiae deletion strains, locus YNL161W, strain CBK1, stronger effect = lower value 1.01 | S. cerevisiae deletion strains, locus YNL183C, strain NPR1, stronger effect = lower value 1.06 | S. cerevisiae deletion strains, locus YNL207W, strain RIO2, stronger effect = lower value 1.02 | S. cerevisiae deletion strains, locus YNL222W, strain SSU72, stronger effect = lower value 1.01 | S. cerevisiae deletion strains, locus YNL307C, strain MCK1 (second series), stronger effect = lower value 0.993 | S. cerevisiae deletion strains, locus YOL078W, strain AVO1, stronger effect = lower value 1.01 | S. cerevisiae deletion strains, locus YOL136C, strain PFK27, stronger effect = lower value 0.965 | S. cerevisiae deletion strains, locus YOR061W, strain CKA2, stronger effect = lower value 0.978 | S. cerevisiae deletion strains, locus YOR119C, strain RIO1, stronger effect = lower value 1.05 | S. cerevisiae deletion strains, locus YOR231W, strain MKK1, stronger effect = lower value 0.955 | S. cerevisiae deletion strains, locus YOR329C, strain SCD5, stronger effect = lower value 1.02 | S. cerevisiae deletion strains, locus YPL031C, strain PHO85, stronger effect = lower value 0.992 | S. cerevisiae deletion strains, locus YPL153C, strain RAD53, stronger effect = lower value 0.987 | S. cerevisiae deletion strains, locus YPL204W, strain HRR25, stronger effect = lower value 0.99 | S. cerevisiae deletion strains, locus YPL209C, strain IPL1, stronger effect = lower value 1.01 | S. cerevisiae deletion strains, locus YPL256C, strain CLN2, stronger effect = lower value 0.962 | S. cerevisiae deletion strains, locus YPR025C, strain CCL1, stronger effect = lower value 1.01 | S. cerevisiae deletion strains, locus YPR106W, strain ISR1, stronger effect = lower value 1.01 | S. cerevisiae deletion strains, locus YPR111W, strain DBF20, stronger effect = lower value 1 | S. cerevisiae deletion strains, strain NNK1, stronger effect = lower value 1.03 | S. cerevisiae deletion strains, strain TSCII, stronger effect = lower value 1
